p47phox inh: p47phox (human) inhibition. P14598. p47phox/p22phox peptide binding, fluorescence polarization, 2 h. inhibition, % at 24.7 µM. hit rate 0.53% among 220,000;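 active = inhibition above about 30%, limit read from the data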;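 note: 0% = p47phox with labelled peptide and 100% = labelled peptide alone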
Target sequence (P14598 whole entry, looked up): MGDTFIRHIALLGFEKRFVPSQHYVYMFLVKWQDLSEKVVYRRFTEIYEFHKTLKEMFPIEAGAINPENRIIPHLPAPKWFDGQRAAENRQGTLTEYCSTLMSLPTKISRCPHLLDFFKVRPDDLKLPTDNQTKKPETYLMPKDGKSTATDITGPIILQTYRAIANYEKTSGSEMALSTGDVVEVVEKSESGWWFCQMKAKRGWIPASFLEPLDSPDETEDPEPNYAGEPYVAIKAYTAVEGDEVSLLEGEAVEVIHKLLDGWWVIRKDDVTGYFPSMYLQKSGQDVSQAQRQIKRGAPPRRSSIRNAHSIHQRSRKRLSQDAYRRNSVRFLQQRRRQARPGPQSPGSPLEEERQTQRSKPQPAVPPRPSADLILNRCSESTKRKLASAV
14-3-3 Bad PPI: disrupts binding of bovine 14-3-3 zeta to phospho-Bad peptide. AID 781. hit rate 0.71% among 220,000. TR-FRET 14-3-3zeta/Dy647-pBad peptide displacement, 1 h. P63103. inhibition, % at 21.7 µM;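 active = inhibition above about 70%, limit read from the data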;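 note: 0% = full 14-3-3 plus peptide FRET controls and 100% = background without 14-3-3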
Target sequence (P63103 whole entry, looked up): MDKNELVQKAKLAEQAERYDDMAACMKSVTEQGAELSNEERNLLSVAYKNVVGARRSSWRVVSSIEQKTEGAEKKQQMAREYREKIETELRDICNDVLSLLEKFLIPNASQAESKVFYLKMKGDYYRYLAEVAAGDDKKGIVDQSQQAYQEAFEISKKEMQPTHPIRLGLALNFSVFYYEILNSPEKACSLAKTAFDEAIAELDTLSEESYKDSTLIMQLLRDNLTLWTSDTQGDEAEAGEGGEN
Mcl1 Bid PPI: disrupts binding of human Mcl-1 to Bid peptide; TR-FRET Mcl-1/Bid-Dy647 peptide binding, 1536-well; hit rate 0.97% among 220,000; Q07820; inhibition, % at 21.7 µM;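 active = compounds that cut the binding signal by more than half at the single screening dose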;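 note: His-tagged Mcl-1 with europium anti-His antibody binding Bid BH3 peptide; 0% = Mcl-1 plus peptide wells and 100% = peptide-only wells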
Mcl-1 Bim block: inhibitors of Bim-Mcl-1 interaction, human | inhibition, % at 10 µM | Bead-based flow cytometry, Bim peptide-Mcl-1 binding | AID 1009 | Q07820 | hit rate 0.1% among 190,000; in the data active = inhibition above about 40%;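 note: 0% = no compound tracer wells and 100% = peptide blocker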
Mcl1-Noxa inh: Mcl-1/Noxa interaction inhibition; TR-FRET Mcl-1/Noxa peptide binding, 2 h; inhibition, % at 21.7 µM; hit rate 1.5% among 220,000; AID 1022;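 active = compounds that cut the protein-peptide binding signal by more than 50% relative to plate controls in a single-dose test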;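 note: His-tagged Mcl-1 with rhodamine Noxa BH3 peptide and terbium anti-His antibody; 0% = Mcl-1 plus Noxa peptide wells and 100% = peptide-only wells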
* hit, by the source's call; [ ] = another dose, or the depositor's remark. Compounds with a hit are over-represented: about 3.2% of the library has one in this group of screens.

`COc1ccc2c(C)cc3n[nH]c(=S)n3c2c1` gave p47phox inh 2, 14-3-3 Bad PPI 27, Mcl1 Bid PPI -15 and Mcl1-Noxa inh 25.
For Cc1ccc(S(=O)(=O)N2CCN(C(=O)COc3ccc(-c4nnco4)cc3)CC2)cc1 the results were p47phox inh -8, 14-3-3 Bad PPI -14, Mcl1 Bid PPI -13, Mcl-1 Bim block -2 and Mcl1-Noxa inh 12.
`CC1CC(C)CN(CCOc2cccc(Cl)c2Cl)C1` (centres undefined) gave p47phox inh 6, 14-3-3 Bad PPI 52, Mcl1 Bid PPI 39, Mcl-1 Bim block -1 and Mcl1-Noxa inh 22.
Screening CN(C)S(=O)(=O)c1cccc(N=c2scc(-c3ccc4c(c3)NC(=O)CO4)n2CC2CCCO2)c1 (centres undefined) returned p47phox inh -4, 14-3-3 Bad PPI 70*, Mcl1 Bid PPI 74*, Mcl-1 Bim block -1 and Mcl1-Noxa inh -3.
For CN(CCc1ccccn1)C(=O)CCC1CCCN(C(=O)NC2CCCCC2)C1 (centres undefined) the results were p47phox inh 4, 14-3-3 Bad PPI -2, Mcl1 Bid PPI -32, Mcl-1 Bim block 57* and Mcl1-Noxa inh -1.
For C=C(C)C1CC=C(C)/C(=N\NC(=O)CCc2ccccc2)C1 (centres undefined) the results were p47phox inh -6, 14-3-3 Bad PPI -13, Mcl1 Bid PPI -31, Mcl-1 Bim block 0 and Mcl1-Noxa inh 10.
Screening COCCNc1ncnc2c1[nH]c1ccccc12 returned p47phox inh -3, 14-3-3 Bad PPI -2, Mcl1 Bid PPI -13 and Mcl1-Noxa inh -4.
`C/C(=N/O)c1no[n+]([O-])c1/C(C)=N\O` gave p47phox inh -12, 14-3-3 Bad PPI -5, Mcl1 Bid PPI -14 and Mcl1-Noxa inh -3.
For CC1=CC(=C2C(=O)c3ccccc3C2=O)C=C(C)O1 the results were p47phox inh 69*, 14-3-3 Bad PPI -104, Mcl1 Bid PPI -120, Mcl-1 Bim block 1 and Mcl1-Noxa inh -2.
`Cn1nccc1C(=O)Nc1ccc(Cl)cc1` gave p47phox inh -8, 14-3-3 Bad PPI 1, Mcl1 Bid PPI -2, Mcl-1 Bim block -1 and Mcl1-Noxa inh 9.
For O=C1NC(CCc2ccccc2)C(=O)N1Cc1ccccc1Cl (centres undefined) the results were p47phox inh -6, 14-3-3 Bad PPI -3, Mcl1 Bid PPI 95*, Mcl-1 Bim block 17 and Mcl1-Noxa inh -5.
`CC(=O)c1cc(C#N)c(SCc2ccccn2)nc1C` gave p47phox inh -3, 14-3-3 Bad PPI -3, Mcl1 Bid PPI -27 and Mcl1-Noxa inh 88*.
`CC1(C)CC(=NNC(=O)c2n[nH]c3c2CCC3)CC(C)(C)N1` gave p47phox inh -8, 14-3-3 Bad PPI -6, Mcl1 Bid PPI -52, Mcl-1 Bim block 1 and Mcl1-Noxa inh 0.
For O=C(N/N=C/C(Cl)=C/c1ccc([N+](=O)[O-])cc1)C(=O)Nc1ccc(C(=O)O)cc1 the results were p47phox inh -17, 14-3-3 Bad PPI 0, Mcl1 Bid PPI 10 and Mcl1-Noxa inh 34.
Screening O=C(CCNc1ccc(F)cc1)c1cc2ccccc2o1 returned p47phox inh 62*, 14-3-3 Bad PPI -5, Mcl1 Bid PPI -22, Mcl-1 Bim block -22 and Mcl1-Noxa inh 16.
Cc1ccc(OCC(=O)Nc2ccc(N3CCCC3)cc2)cc1C was read as p47phox inh 10, 14-3-3 Bad PPI 74*[fluorescence artefact?], Mcl1 Bid PPI -7, Mcl-1 Bim block 1 and Mcl1-Noxa inh 81*.
`CCOc1cc(C2CC(=O)N3CN(C4CCCCC4)CSC3=C2C#N)ccc1O` (centres undefined) gave p47phox inh -2, 14-3-3 Bad PPI 1, Mcl1 Bid PPI -40, Mcl-1 Bim block -4 and Mcl1-Noxa inh 57*.
`Cc1ccccc1NS(=O)(=O)c1ccc(OCC(=O)N2CCCC2)cc1` gave p47phox inh -5, 14-3-3 Bad PPI 0, Mcl1 Bid PPI 4, Mcl-1 Bim block -2 and Mcl1-Noxa inh 58*.
CC(C)N1CC2=C(OC(N)=C(C#N)C2c2cccnc2)/C(=C/c2cccnc2)C1 (centres undefined) was read as p47phox inh 77*, 14-3-3 Bad PPI 9, Mcl1 Bid PPI -59, Mcl-1 Bim block 2 and Mcl1-Noxa inh -9.
For Cc1ccc2nc(C)cc(OCC(=O)O)c2c1 the results were p47phox inh -2, 14-3-3 Bad PPI 58, Mcl1 Bid PPI 27, Mcl-1 Bim block -3 and Mcl1-Noxa inh 0.
Screening O=C(CCC1CCCN(C(=O)Cc2cccc(F)c2)C1)N1CCN(c2ccccn2)CC1 (centres undefined) returned p47phox inh -3, 14-3-3 Bad PPI -1, Mcl1 Bid PPI -21, Mcl-1 Bim block -1 and Mcl1-Noxa inh 13.
Screening CCCCn1c(-c2ccc(Cl)cc2)nc2c(=O)n(C)c(=O)[nH]c21 returned p47phox inh -12, 14-3-3 Bad PPI 3, Mcl1 Bid PPI -29, Mcl-1 Bim block -1 and Mcl1-Noxa inh 76*.
COc1cccc(-n2c(SCC(=O)O)nnc2-c2cccnc2)c1 was read as p47phox inh -4, 14-3-3 Bad PPI 88*, Mcl1 Bid PPI -26, Mcl-1 Bim block 4 and Mcl1-Noxa inh 3.
Screening COC(=O)C(C(=O)OC)c1ccccc1[N+](=O)[O-] returned p47phox inh -8, 14-3-3 Bad PPI -2, Mcl1 Bid PPI -13, Mcl-1 Bim block -4 and Mcl1-Noxa inh -4.
COc1ccccc1C(=O)N1CCC(N2CCN(c3ccccc3OC)CC2)CC1 was read as p47phox inh -6, 14-3-3 Bad PPI 25, Mcl1 Bid PPI 24 and Mcl1-Noxa inh 16.
COc1ccc(Cc2noc(CN3CCCN(C4Cc5ccccc5C4)CC3)n2)cc1OC was read as p47phox inh 2, 14-3-3 Bad PPI -6, Mcl1 Bid PPI -66, Mcl-1 Bim block 1 and Mcl1-Noxa inh -5.
For Cc1ccc(/C=C(\CCC(=O)O)c2nc3ccccc3s2)cc1[N+](=O)[O-] the results were p47phox inh -16, 14-3-3 Bad PPI -11, Mcl1 Bid PPI 4, Mcl-1 Bim block -4 and Mcl1-Noxa inh 27.
`CN1CCN(c2ccc(Cl)cc2NC(=O)c2ccc(S(=O)(=O)N(C)C)cc2)CC1` gave p47phox inh -5, 14-3-3 Bad PPI -6, Mcl1 Bid PPI 8, Mcl-1 Bim block 0 and Mcl1-Noxa inh 55*.
Screening CCCNC(=O)c1ccc2nc(-c3ccccc3)c(-c3ccccc3)nc2c1 returned p47phox inh -14, 14-3-3 Bad PPI -9, Mcl1 Bid PPI -1, Mcl-1 Bim block -2 and Mcl1-Noxa inh 22.
Screening CN(C)c1ccc(N2CC(C)(C)C2=O)cc1 returned p47phox inh -1, 14-3-3 Bad PPI 2, Mcl1 Bid PPI -46, Mcl-1 Bim block -3 and Mcl1-Noxa inh 63*.
Cc1ccc(N2C(=N)/C(=C3/Nc4ccccc4S3)C(c3ccccc3)C2=O)cc1 (centres undefined) was read as p47phox inh -5, 14-3-3 Bad PPI 1, Mcl1 Bid PPI -63, Mcl-1 Bim block 2 and Mcl1-Noxa inh -54.
`CNC(=O)c1nnn(Cc2ccccc2)c1NC(=O)C(F)(F)F` gave p47phox inh -15, 14-3-3 Bad PPI 77*, Mcl1 Bid PPI -6, Mcl-1 Bim block 0 and Mcl1-Noxa inh 11.
For CN(C)c1ccc(C(CNC(=O)c2ccc(C#N)cc2)c2c[nH]c3ccccc23)cc1 (centres undefined) the results were p47phox inh -11, 14-3-3 Bad PPI -5, Mcl1 Bid PPI -6, Mcl-1 Bim block -1 and Mcl1-Noxa inh 79*.

Screens: PubChem, several laboratories
